According to PubChem BioAssay (NCI):
This is part of a sample that, as a whole, favours compounds with a hit. Of some 83,000 tested, about 20% had one in any assay.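 96-well plates, one dose, 48 hours. Percent growth reported; active if below 10.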 A number with no mark means an inactive call. The source made the active and inactive calls.

Experiments:
Assay in all cases: NCI-60 one-dose screen, 48 h (100 = growth as untreated, 0 = no growth, -100 = all killed)
Conditions in all cases: 10 µM unless noted
SK-MEL-2 melanoma = test system: SK-MEL-2 melanoma
EKVX NSCLC = test system: EKVX NSCLC
SN12C renal = test system: SN12C renal
UO-31 renal = test system: UO-31 renal
TK-10 renal = test system: TK-10 renal
ACHN renal = test system: ACHN renal
CAKI-1 renal = test system: CAKI-1 renal
A498 renal = test system: A498 renal
CCRF-CEM leukemia = test system: CCRF-CEM leukemia
MOLT-4 leukemia = test system: MOLT-4 leukemia
SR leukemia = test system: SR leukemia
RPMI-8226 leukemia = test system: RPMI-8226 leukemia
OVCAR-8 ovarian = test system: OVCAR-8 ovarian
OVCAR-5 ovarian = test system: OVCAR-5 ovarian
OVCAR-4 ovarian = test system: OVCAR-4 ovarian
SK-OV-3 ovarian = test system: SK-OV-3 ovarian
IGROV1 ovarian = test system: IGROV1 ovarian
OVCAR-3 ovarian = test system: OVCAR-3 ovarian
HS 578T breast = test system: HS 578T breast
NCI/ADR-RES ovarian = test system: NCI/ADR-RES ovarian

Compound | growth (SK-MEL-2 melanoma) | growth (EKVX NSCLC) | growth (SN12C renal) | growth (UO-31 renal) | growth (TK-10 renal) | growth (ACHN renal) | growth (CAKI-1 renal) | growth (A498 renal) | growth (CCRF-CEM leukemia) | growth (MOLT-4 leukemia) | growth (SR leukemia) | growth (RPMI-8226 leukemia) | growth (OVCAR-8 ovarian) | growth (OVCAR-5 ovarian) | growth (OVCAR-4 ovarian) | growth (SK-OV-3 ovarian) | growth (IGROV1 ovarian) | growth (OVCAR-3 ovarian) | growth (HS 578T breast) | growth (NCI/ADR-RES ovarian)
COc1cccc(/C=C/c2nc3ccccc3c(=O)n2CC(=O)Nc2ccc(Cl)cc2)c1 | 111% | 109% | 39.2% | 16% | 32.2% | -1.49% (active) | 60.5% | 25.1% | 86.1% | 90.6% | 79.7% | 88.3% | 48.8% | 73.5% | -11.4% (active) | 76.8% | 77.3% | 35.5% | 32.8% | 
COc1cc(C2CC(c3cc(OC)c(OC)c(OC)c3)=NN2c2ccccc2)ccc1OCc1ccc(C)cc1 (centres undefined) | 88.1% | 94.1% | 95.1% | 84.8% | 118% | 99.6% | 77.8% | 102% | 106% | 91.6% | 105% | 102% | 98% | 105% | 89.2% | 101% | 94.2% | 101% | 94.5% | 
Cn1cc(-c2cc(N)n3nc(-c4c[nH]c5ccccc45)cc3n2)c2cc(Br)cnc21 | -72.6% (active) | -60.4% (active) | -81.5% (active) | -42.1% (active) | -58.2% (active) | -74.6% (active) | -36% (active) | -28.6% (active) | -36.2% (active) | -52% (active) | -29.5% (active) | -14.8% (active) | -22.6% (active) | -77.6% (active) | 5.89% (active) | -34.6% (active) | -41.9% (active) | -66% (active) | -17.5% (active) | 
COc1ccc(-c2ccnc(SCc3cc4cc(OC)ccc4[nH]c3=O)n2)cc1 | 12.8% | 34% | 14.7% | 21.1% | 36.8% | 33.6% | 38.8% | 79.6% | 6.65% (active) | 4.45% (active) | 4.47% (active) | 9.3% (active) | 33.3% | 46.8% | 43.3% | 45.2% | 33.3% | 18.3% | 28.2% | 
COc1ccc(C(=O)/C=C/c2ccc(OCc3ccccc3)c(OC)c2)cc1OC | 72.7% | 80.4% | 1.82% (active) | 31.4% | 62.7% | 38.3% | 38.8% | 102% | 9.36% (active) | 9.48% (active) | 8.91% (active) | 9.53% (active) | -1.43% (active) | 4.82% (active) | 25.6% | 83.5% | 23.3% | 25.8% | 75.5% | 
NS(=O)(=O)c1ccc(N=Nc2c(O)n(CC(=O)Nc3ccccc3)c3ccccc23)cc1 | 42.7% | 38.4% | 52.7% | 31.1% | 84% | 11% | 7.36% (active) | 60% | 50.2% | 7.09% (active) | 18.5% | 42.7% | 11.3% | 74.5% | 57.3% | 25.2% | 38.9% | 20.8% | 52% | 
Cc1cc2c(cc1Cl)C(=O)/C(=C/c1ccccc1)O2 | 41% | -7.97% (active) | -68.8% (active) | -80.4% (active) | 56% | -83.1% (active) | -81.1% (active) | 115% | 4.91% (active) | 0.549% (active) | 10.1% | 26% | -24.7% (active) | 75% | 9.29% (active) | 71.4% | -48.2% (active) | 26.8% | 21% | -19.8% (active)
COc1ccc2[nH]c(=O)c(CSc3nccc(-c4ccc(OC)c(OC)c4)n3)cc2c1 | 44.2% | 15.7% | 33.6% | 16.1% | 26.4% | 24.4% | -10.2% (active) | 47.8% | 31.3% | 7.07% (active) | 23.1% | 14.7% | 16% | 52.4% | 8.75% (active) | 55.8% | 49.8% | 41.9% | -7.63% (active) | 
S=c1c2ccccc2nc2n1CCc1c-2[nH]c2ccccc12 | 72.9% | 50.6% | 60.9% | 56.8% | 69% | 42.4% | 36.6% | 112% | 96.2% | 74.1% | 67.7% | 89.5% | 28.6% | 86.8% | 50.3% | 42.2% | 48.2% | 67.2% | 8.23% (active) | 
COc1ccc2[nH]cc(-c3cc(N)n4nc(-c5cn(C)c6ccccc56)cc4n3)c2c1 | -96% (active) | -82.8% (active) | -73.2% (active) | -93.7% (active) | -95.3% (active) | -100% (active) | -96% (active) | -80.6% (active) | -39.3% (active) | -41.4% (active) | 9.5% (active) | -18% (active) | -95.6% (active) | -85.9% (active) | -58.3% (active) | -84% (active) | -64.2% (active) | -43% (active) | -7.76% (active) | 
Cn1cc(-c2cc3nc(-c4cn(C)c5ncccc45)cc(N)n3n2)c2ccccc21 | 15.2% | 43.7% | -38.2% (active) | 8.84% (active) | 80.3% | -73.3% (active) | -23.2% (active) | -2.42% (active) | 0.438% (active) | -21.3% (active) | -28.8% (active) | -19.1% (active) | 10.2% | 48.9% | 3.01% (active) | 42.8% | 0.888% (active) | 6.85% (active) | -13% (active) | 
CCCn1cc(-c2nc(Nc3ccc(C(=O)NCCCCNc4cccc5c4C(=O)N(C4CCC(=O)NC4=O)C5=O)cc3)nc3[nH]ccc23)cn1 (centres undefined) | 10.4% | 54.4% | 12.3% | 73.9% | 59.1% | 75.7% | 27.3% | -2.58% (active) | -15.1% (active) | -37.9% (active) | 25.1% | 17.5% | 6.6% (active) | 54.2% | 9.82% (active) | 24.8% | 7.36% (active) | 36.3% | 6.24% (active) | 95.6%
C=C1CCC2C3(C)COC(c4ccccc4F)OC3CCC2(C)C1CC(O)C1=CCOC1=O (centres undefined) | 17.2% | 85.3% | 39.1% | 11.7% | 107% | -23% (active) | 66% | 141% | 16.7% | 48.9% | 30.9% | 10.7% | -11.4% (active) | 74.9% | 50.3% | 110% | 51.4% | 31.1% | 78.3% | 5.4% (active)
OCC1(CCCc2ccccc2)CCCN(c2nccc3ccccc23)C1 (centres undefined) | 30.7% | 23.4% | 44.4% | 26.9% | 50.1% | 51.8% | 38.6% | 63.3% | 49.2% | 32.3% | 12.1% | 5.11% (active) | 23.1% | 62.4% | 32.8% | 57.7% | 62.2% | 45.6% | 42% | 11.8%
CC1(c2cc3cc(Br)ccc3oc2=O)NC(=O)c2c(/C=C/C(=O)OC3CC4CCC3(C)C4(C)C)cccc2N1 (centres undefined) | 92.7% | 62.1% | 75.5% | 59.8% | 104% | 76.6% | 78.2% | 142% | 82.2% | 47% | 66.8% | 35.8% | 89% | 92.6% | 75.4% | 86.4% | 92.6% | 83.1% | 95.8% | 
